Measurements: PubChem BioAssay (NCI)
About 79,000 compounds went through this panel and 15% of them were active in at least one assay; those are over-represented in the sample as a whole. Active and inactive are the calls of the source. Rule as the data show it: active = growth inhibition above about 70%; inactive = the rest.

How the values were obtained:
[1] = NCI Yeast Anticancer Drug Screen. Data for the rad52 strain (AID 147);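 also: 0% = growth of vehicle-treated control cultures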; conditions: S. cerevisiae rad52 mutant growth inhibition, stronger effect = higher value
In short: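 Measured: yeast growth inhibition. System: strain with a defined DNA damage repair alteration. Reference: vehicle-treated control cultures.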

[2] = NCI Yeast Anticancer Drug Screen. Data for the wt1 strain (AID 149);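 also: 0% = growth of vehicle-treated wt1 cultures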; conditions: S. cerevisiae wt1 strain (SPY 50644) growth inhibition, stronger effect = higher value
In short: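 Readout: yeast growth inhibition, normalised to vehicle controls, in the wt1 strain exposed to test compounds.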

[3] = NCI Yeast Anticancer Drug Screen. Data for the rad50EPP+ strain (AID 151);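 also: 0% = growth of vehicle-treated control cultures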; conditions: S. cerevisiae rad50 mutant strain, stronger effect = higher value
In short: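 One strain with a rad50 alteration (rad50EPP+) was compound-treated, its growth then compared to that of vehicle controls.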

[4] = NCI Yeast Anticancer Drug Screen. Data for the mgt1 strain (AID 153); conditions: S. cerevisiae mgt1 mutant growth inhibition, stronger effect = higher value
In short: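 After exposure of the mgt1 yeast mutant to compound, growth was measured and reported as inhibition compared with vehicle controls.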

[5] = NCI Yeast Anticancer Drug Screen. Data for the rad50 strain (AID 155);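 also: 0% = growth of vehicle-only cultures of the same strain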; conditions: S. cerevisiae rad50 strain growth inhibition, stronger effect = higher value
In short: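 Compounds were tested on a yeast strain with an engineered DNA damage repair alteration; the reported value is growth inhibition normalised to vehicle treatment.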

[6] = NCI Yeast Anticancer Drug Screen. Data for the mec2-1 strain (AID 157); conditions: S. cerevisiae mec2-1 strain, stronger effect = higher value
In short: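 Test agents were screened against the mec2-1 yeast strain, with defined DNA repair or cell cycle alteration. Growth was scored as inhibition against vehicle-only controls.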

[7] = NCI Yeast Anticancer Drug Screen. Data for the rad14 strain (AID 159);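 also: 0% = growth of vehicle-treated control cultures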; conditions: S. cerevisiae rad14 strain growth inhibition, stronger effect = higher value
In short: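 Compound-treated yeast with a defined DNA-repair lesion; growth inhibition normalised to vehicle-treated cultures.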

[8] = NCI Yeast Anticancer Drug Screen. Data for the sgs1 mgt1 strain (AID 161);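 also: 0% = growth of cultures given vehicle only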; conditions: S. cerevisiae sgs1 mgt1 strain, stronger effect = higher value
In short: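 Test agents were incubated with a DNA-repair-mutant yeast strain. Growth was then read and compared against vehicle-treated controls.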

[9] = NCI Yeast Anticancer Drug Screen. Data for the CLN2oe strain (AID 163);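 also: 0% = growth of vehicle-only control cultures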; conditions: S. cerevisiae CLN2oe strain, stronger effect = higher value
In short: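 Here, growth inhibition in a cell-cycle-altered yeast strain after compound exposure was quantified against vehicle control growth.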

[10] = NCI Yeast Anticancer Drug Screen. Data for the cln2 rad14 strain (AID 165);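 also: 0% = growth equal to vehicle treated cultures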; conditions: S. cerevisiae cln2 rad14 strain, stronger effect = higher value
In short: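 Growth of compound-exposed yeast (cln2 rad14 genotype) measured and expressed as inhibition relative to vehicle.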

[11] = NCI Yeast Anticancer Drug Screen. Data for the bub3 strain (AID 167); conditions: S. cerevisiae bub3 mutant strain, stronger effect = higher value
In short: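 Growth of a checkpoint-deficient yeast mutant is measured after compound exposure. Values represent inhibition relative to vehicle.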

[12] = NCI Yeast Anticancer Drug Screen. Data for the wt2 strain (AID 169);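 also: 0% = growth of vehicle-treated yeast cultures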; conditions: S. cerevisiae wt2 strain growth inhibition, stronger effect = higher value
In short: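 Genetically defined yeast strains from a DNA-repair/cell-cycle panel were used. Compound-exposed yeast growth was measured, and the inhibition was calculated relative to vehicle treatment.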

[13] = NCI Yeast Anticancer Drug Screen. Data for the mlh1 strain (AID 171);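 also: 0% = growth of vehicle-treated control cultures of the same strain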; conditions: S. cerevisiae mlh1 strain growth inhibition, stronger effect = higher value
In short: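 Here the genetically defined yeast mutant is grown with each compound, and the extent to which its growth falls below that of vehicle-exposed cells is reported.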

[14] = NCI Yeast Anticancer Drug Screen. Data for the sgs1 strain (AID 173);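 also: 0% = growth of vehicle-only control cultures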; conditions: S. cerevisiae sgs1 mutant, stronger effect = higher value
In short: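 Relative growth inhibition, referenced to vehicle, was determined in a yeast strain with a defined alteration affecting DNA damage repair or cell cycle control after compound exposure.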

[15] = NCI Yeast Anticancer Drug Screen. Data for the mlh1 rad18 strain (AID 175); conditions: S. cerevisiae mlh1 rad18 strain growth inhibition, stronger effect = higher value
In short: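 In this whole-cell yeast screen, a strain with altered DNA damage repair is challenged with compound, and its growth is measured against matched vehicle-treated controls.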

[16] = NCI Yeast Anticancer Drug Screen. Data for the rad18 strain (AID 177); conditions: S. cerevisiae rad18 mutant growth inhibition, stronger effect = higher value
In short: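 Screen uses a yeast strain with a defined lesion in DNA damage repair; compound effect is read as loss of growth compared to untreated vehicle cultures.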

[17] = at 5.0 µM (retest, dose inferred, filed as 0.5)
[18] = at 50.0 µM (retest, dose inferred, filed as 5.0)

Measured: growth inhibition

CC(=O)[O][Bi]([c]1ccccc1)[c]1ccccc1
active: [1]; at 11.0 µM 72% | [1]; at 33.0 µM 91% | [1]; at 100.0 µM 94% | [2]; at 33.0 µM 90% | [2]; at 100.0 µM 94% | [4]; at 33.0 µM 89% | [4]; at 100.0 µM 95% | [5]; at 11.0 µM 73% | [5]; at 33.0 µM 95% | [5]; [18] 94% | [5]; at 50.0 µM 86% | [5]; at 100.0 µM 95% | [6]; at 33.0 µM 90% | [6]; [18] 95% | [6]; at 50.0 µM 89.5% | [6]; at 100.0 µM 95% | [7]; at 33.0 µM 95% | [7]; at 100.0 µM 96% | [8]; [18] 96% | [8]; at 50.0 µM 86.5% | [9]; at 33.0 µM 80% | [9]; at 100.0 µM 91% | [10]; [18] 95% | [10]; at 50.0 µM 84.7% | [11]; at 33.0 µM 91% | [11]; [18] 96% | [11]; at 50.0 µM 83.2% | [11]; at 100.0 µM 94% | [12]; at 11.0 µM 79% | [12]; at 33.0 µM 96% | [12]; at 100.0 µM 96% | [13]; at 33.0 µM 89% | [13]; at 100.0 µM 95% | [14]; at 33.0 µM 88% | [14]; at 100.0 µM 95% | [15]; [18] 93% | [15]; at 50.0 µM 91% | [16]; at 11.0 µM 72% | [16]; at 33.0 µM 91% | [16]; at 100.0 µM 94%
inactive: [1]; at 1.2 µM 31% | [1]; at 3.7 µM 41% | [2]; at 1.2 µM 2% | [2]; at 3.7 µM 11% | [2]; at 11.0 µM 23% | [3]; at 1.2 µM 31% | [3]; at 3.7 µM 39% | [3]; at 11.0 µM 18% | [3]; at 33.0 µM 20% | [3]; at 100.0 µM 24% | [4]; at 1.2 µM 28% | [4]; at 3.7 µM 30% | [4]; at 11.0 µM 40% | [5]; at 1.2 µM 36% | [5]; at 3.7 µM 42% | [5]; [17] 27% | [6]; at 1.2 µM 29% | [6]; at 3.7 µM 30% | [6]; [17] 19% | [6]; at 11.0 µM 40% | [7]; at 1.2 µM 39% | [7]; at 3.7 µM 35% | [7]; at 11.0 µM 64% | [8]; [17] 6% | [9]; at 1.2 µM 22% | [9]; at 3.7 µM 16% | [9]; at 11.0 µM 31% | [10]; [17] 7% | [11]; at 1.2 µM 15% | [11]; at 3.7 µM 13% | [11]; [17] 22% | [11]; at 11.0 µM 56% | [12]; at 1.2 µM 4% | [12]; at 3.7 µM 4% | [13]; at 1.2 µM 28% | [13]; at 3.7 µM 30% | [13]; at 11.0 µM 40% | [14]; at 1.2 µM 28% | [14]; at 3.7 µM 30% | [14]; at 11.0 µM 46% | [15]; [17] 42% | [16]; at 1.2 µM 15% | [16]; at 3.7 µM 30%
